Experimental data: PubChem BioAssay (NCATS)
Records with an inconclusive call do not appear. The source made the active and inactive calls. Unless noted, the rule behind the calls is not given here.

How the values were obtained:
[1] = qHTS profiling of the MIPE4 collection as inhibitors of Plasmodium falciparum (3D7) proliferation (AID 743344);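 note: scaled between DMSO vehicle wells and 0.29 µM artemisinin as full inhibition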; conditions: P. falciparum 3D7 in erythrocytes, SYBR Green DNA fluorescence, 72 h; at 28.5 µM unless noted
In short: (§1)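 Parasite DNA was quantified by SYBR Green I fluorescence (ex 485, em 535 nm) after overnight lysis in saponin/Triton buffer at room temperature. Cultures at 0.3% parasitemia and 2.5% hematocrit were first exposed to compound for 72 h at 37 C; signals were normalised to artemisinin (0.29 uM) and vehicle wells.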

[2] = qHTS profiling of the MIPE4 collection as inhibitors of Plasmodium falciparum (DD2) proliferation (Rep 2) (AID 743346); conditions: P. falciparum Dd2 in erythrocytes, SYBR Green DNA, 72 h; at 28.5 µM unless noted
In short: as §1

[3] = qHTS profiling of the MIPE4 collection as inhibitors of Plasmodium falciparum (HB3) proliferation (AID 743347);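 note: plate controls were DMSO vehicle wells for no effect and artemisinin wells for full effect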; conditions: P. falciparum HB3 in erythrocytes, SYBR Green DNA, 72 h; at 28.5 µM unless noted
In short: as §1

[4] = High-throughput drug toxicity screening in the BPDCN cell line Cal-1 (AID 1224825); conditions: Cal-1 BPDCN cell viability, qHTS; at 45.8 µM (top of the series) unless noted
In short: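 CellTiter-Glo luminescence after 48 h compound exposure; percent activity scaled with DMSO as 100% and bortezomib (9.2 uM final) as 0%. Cal-1 cells seeded at 500/well in RPMI, 10% FBS, no phenol red.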

[5] = qHTS assay for measurement of the activity of small molecule inhibitors on Zika virus induced Caspase-3 activity in human iPSC derived neural progenitor cells (hNPCs) (AID 1224857; active = well fitted curve in the direction sought with a large enough effect; an effect the other way counts as inactive or inconclusive; note: nearly all actives have a fitted effect of over 65% in size; note: potency is the fitted concentration of half-maximal effect)
In short: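 After overnight (16–20 h) culture at 350 cells/well, hNPCs get compound, then ZIKV 2 FFU/cell one hour later. Six hours on, Caspase-Glo 3/7 is added and luminescence measured.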

[6] = qHTS assay for measurement of the activity of small molecule inhibitors on Zika virus induced Caspase-3 activity in human astrocytoma cells (AID 1224859; active = well fitted curve in the direction sought with a large enough effect; an effect the other way counts as inactive or inconclusive; note: potency is the fitted concentration of half-maximal effect)
In short: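 Inhibition of Zika-induced caspase-3/7 activity: SNB-19 cells, 1 h compound pretreatment, ZIKV 2 FFU/cell for 6 h at 37 C, Caspase-Glo luminescence read-out.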

[7] = qHTS Assay for Identifying Gametocytocidal Compounds (AID 743244; active = well fitted curve in the direction sought with a large enough effect; an effect the other way counts as inactive or inconclusive;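 note: % is set by controls: 0 for no effect and ±100 for the full control effect; actives lower the fluorescent signal which means gametocytes are killed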); conditions: P. falciparum 3D7 stage III-V gametocytes, alamarBlue, 72 h; max response: stronger effect = lower value
In short: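 Using 20,000 stage III–V 3D7 gametocytes per well, compounds were incubated 72 h under 37 °C/5% CO2. Viability was then assessed by 24 h alamarBlue reduction, measured fluorometrically at 525/598 nm.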

[8] = qHTS profiling of the MIPE4 collection as inhibitors of Plasmodium falciparum (DD2) proliferation (AID 743345); conditions: P. falciparum Dd2 in erythrocytes, SYBR Green DNA, 72 h; at 28.5 µM unless noted
In short: as §1

[9] = qHTS Screen of the MIPE 4.0 Collection Against Ewings Sarcoma (RDES) (AID 1259252; active = well fitted curve in the direction sought with a large enough effect; an effect the other way counts as inactive or inconclusive; note: nearly all actives have a fitted effect of over 35% in size; note: potency is the fitted concentration of half-maximal effect)
In short: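 Dose series incubated 48 h with cells in RPMI plus 5% FBS, glutamine and penicillin/streptomycin; cell viability then quantified via CellTiter-Glo.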

[10] = molecular target: T1, Hexokinase-4 (Homo sapiens) + Glucokinase regulatory protein (Homo sapiens) (UniProt P35557+Q14397); test: qHTS assay for inhibitors of recombinant human GCK-GKRP interaction: Diaphorase-coupled assay (AID 743205; active = well fitted curve in the direction sought with a large enough effect; an effect the other way counts as inactive or inconclusive)
In short: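 GST-GCK (10 nM) with FLAG-GKRP (10 nM), 5 mM glucose and 0.4 mM ATP in pH 7.6 Hepes; compounds preincubated 20 min with substrate. G6PDH/diaphorase coupling converts resazurin to resorufin, read kinetically (ex 525/em 590 nm) for 30 min.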

[11] = molecular target: T1, Hexokinase-4 (Homo sapiens) + Glucokinase regulatory protein (Homo sapiens); test: qHTS assay for inhibitors of recombinant human GCK-GKRP interaction: ADP-Glo assay (AID 743206; active = well fitted curve in the direction sought with a large enough effect; an effect the other way counts as inactive or inconclusive;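 note: plate controls were DMSO plus enzyme for no effect and no enzyme for full effect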)
In short: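 Pin-transferred compounds meet a 15 nM GST-GCK/15 nM FLAG-GKRP/2 uM S6P mix (dispense concentrations). ATP is then added to 0.4 mM final with 5 mM glucose, and the reaction runs 60 min at room temperature. ADP is quantified luminescently.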

[12] = molecular target: T1, Hexokinase-4 (Homo sapiens) + Glucokinase regulatory protein (Homo sapiens); test: qHTS assay for inhibitors of recombinant human GCK-GKRP interaction: HTRF assay (AID 743207; active = well fitted curve in the direction sought with a large enough effect; an effect the other way counts as inactive or inconclusive;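 note: 0% = DMSO with GCK present and -100% = DMSO wells lacking GCK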)
In short: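 GST-GCK and FLAG-GKRP (5 nM each) were combined with 2 uM S6P in pH 7.1 Hepes/MgCl2/KCl/DTT buffer, then compound and anti-FLAG XL665/anti-GST K antibodies were added. After 60 min at room temperature, HTRF 665/615 nm emission was read.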

[13] = qHTS profiling for inhibitors of Plasmodium falciparum (3D7) proliferation (AID 743322);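 note: infected erythrocytes exposed to compound for 72 h before lysis; 100% = DMSO vehicle wells and 0% = 0.29 µM artemisinin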; conditions: P. falciparum 3D7 proliferation; at 28.7 µM (top of the series) unless noted
In short: as §1

[14] = qHTS profiling for inhibitors of Plasmodium falciparum (DD2) proliferation (AID 743323); conditions: lower = more inhibition; at 28.7 µM (top of the series) unless noted
In short: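 1536-well qHTS; infected RBCs 0.3% parasitemia/2.5% Hct final; cpd 72 h 37 C 5% CO2; lysis buffer + SYBR Green I, o/n RT dark; FI 485/535; norm. to 0.29 uM artemisinin and DMSO, plate-stack corrected.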

[15] = qHTS profiling for inhibitors of Plasmodium falciparum (HB3) proliferation (AID 743324; active = well fitted curve in the direction sought with a large enough effect; an effect the other way counts as inactive or inconclusive;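 note: 100% = DMSO vehicle wells and 0% = artemisinin-treated control wells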); conditions: Plasmodium falciparum HB3 blood-stage proliferation; at 28.7 µM (top of the series) unless noted
In short: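 SYBR Green fluorescence (485 ex/535 em) of lysed cultures, incubated overnight at room temperature in the dark, quantifies parasite DNA. Infected erythrocytes at 0.3% parasitemia and 2.5% hematocrit were exposed 72 h; values normalized to DMSO and 0.29 uM artemisinin controls.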

T1 sequence (P35557 whole entry, looked up): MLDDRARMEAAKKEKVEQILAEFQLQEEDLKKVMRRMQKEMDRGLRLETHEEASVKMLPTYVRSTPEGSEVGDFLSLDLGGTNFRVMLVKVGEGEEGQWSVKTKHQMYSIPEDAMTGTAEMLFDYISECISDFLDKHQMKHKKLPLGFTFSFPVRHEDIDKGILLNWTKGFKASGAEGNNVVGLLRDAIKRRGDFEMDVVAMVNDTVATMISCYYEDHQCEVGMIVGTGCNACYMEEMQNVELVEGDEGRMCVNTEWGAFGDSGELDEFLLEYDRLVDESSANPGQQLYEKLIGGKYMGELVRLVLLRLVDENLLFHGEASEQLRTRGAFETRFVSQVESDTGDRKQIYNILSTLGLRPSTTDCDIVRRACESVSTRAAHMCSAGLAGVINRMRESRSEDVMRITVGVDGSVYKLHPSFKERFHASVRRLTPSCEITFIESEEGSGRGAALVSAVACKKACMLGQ
T1 sequence (Q14397 whole entry, looked up): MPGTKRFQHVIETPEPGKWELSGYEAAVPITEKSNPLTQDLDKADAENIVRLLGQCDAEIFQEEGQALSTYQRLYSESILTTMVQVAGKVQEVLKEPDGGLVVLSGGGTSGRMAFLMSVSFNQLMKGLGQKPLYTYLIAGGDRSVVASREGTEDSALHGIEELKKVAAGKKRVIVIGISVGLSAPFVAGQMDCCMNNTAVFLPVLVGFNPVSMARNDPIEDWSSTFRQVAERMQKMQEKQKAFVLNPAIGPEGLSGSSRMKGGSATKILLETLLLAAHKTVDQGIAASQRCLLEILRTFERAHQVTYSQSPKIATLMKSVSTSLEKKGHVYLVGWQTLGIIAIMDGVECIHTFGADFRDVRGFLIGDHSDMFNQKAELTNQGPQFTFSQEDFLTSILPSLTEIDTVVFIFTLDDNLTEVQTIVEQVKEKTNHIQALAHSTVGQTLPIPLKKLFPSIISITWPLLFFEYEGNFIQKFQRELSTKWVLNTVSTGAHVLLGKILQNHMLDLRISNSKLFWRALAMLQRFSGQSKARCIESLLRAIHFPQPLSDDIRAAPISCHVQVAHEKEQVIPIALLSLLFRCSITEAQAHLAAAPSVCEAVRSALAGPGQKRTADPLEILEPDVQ

Compound | parasite growth, % of DMSO control [1] | parasite growth, % of control (lower = inhibition) [2] | growth, % of control [3] | viability (% of control) [4] | Potency [5] | Potency [6] | max response [7] | parasite growth remaining, % of DMSO control (lower = more inhibition) [8] | Potency [9] | outcome [10] | outcome [11] | outcome [12] | remaining parasite growth % (stronger effect = lower value) [13] | activity, percent of control [14] | remaining proliferation (% of control), lower = more inhibition [15]
O=c1cc(-c2ccc(O)c(O)c2)oc2cc(O)cc(O)c12 | 13% | 27.8% | 14% | 68.6% | inactive | inactive |  |  |  |  |  |  |  |  | 
CN(C)CCN(Cc1ccc(Cl)cc1)c1ccccn1 | 38.2% | 28.6% | 53% | 37.6% | inactive | inactive | 18.2% (inactive) | 50.5% | 23.5 µM (active) |  |  |  |  |  | 
Cc1cc(CS(=O)(=O)c2ccccc2)cc(OCc2ccc(CN3CCC[C@H]3CO)cc2)c1 | 33.1% | 18.8% | 66.2% | 76.3% | inactive |  |  | 30.3% | 20.9 µM (active) |  |  |  |  |  | 
COc1ccc(-c2oc3c(CC=C(C)C)c(O)cc(O)c3c(=O)c2O)cc1 | 4.59% | 11.9% | 4.42% | 45.1% | inactive | inactive |  | 9.79% | 14.8 µM (active) |  |  |  |  |  | 
C[C@H]1COC2=C1C(=O)C(=O)c1c2ccc2c1CCCC2(C)C | 5.99% | 15.5% | 9.95% | 56.6% | inactive | inactive |  | 12.1% | 20.9 µM (active) |  |  |  |  |  | 
Cc1cc2nc3c(=O)[nH]c(=O)nc-3n(CC(O)C(O)C(O)CO)c2cc1C (stereo not given) | 21.3% | 22.3% | 17.8% | 101% | inactive | inactive |  | 57.4% | inactive |  |  |  |  |  | 
Nc1nc(Cl)nc2c1ncn2[C@@H]1O[C@H](CO)[C@@H](O)[C@H]1F | 81.5% | 63.9% | 96.1% | 13.2% | inactive | inactive |  | 97.5% | inactive |  |  |  |  |  | 
CN[C@@H]1[C@@H](O)[C@@H](O[C@@H]2[C@@H](O)[C@H](O[C@H]3O[C@H](CN)[C@@H](O)[C@H](O)[C@@H]3O)[C@@H](N)C[C@@H]2NC(=O)[C@@H](O)CN)OC[C@]1(C)O |  | 90.7% | 53.1% | 100% | inactive | inactive |  | 99.3% |  |  |  |  |  |  | 
COc1nccc(-c2c(-c3ccc(F)cc3)ncn2C2CCNCC2)n1 |  | 41% | 35.6% | 73.4% | inactive | inactive |  | 51.4% |  |  |  |  |  |  | 
CC[C@]1(O)C[C@H]2CN(CCC3=c4ccccc4=N[C]3[C@@](C(=O)OC)(c3cc4c(cc3OC)N(C)[C@H]3[C@@](O)(C(N)=O)[C@H](O)[C@]5(CC)C=CCN6CC[C@]43[C@@H]65)C2)C1 | 18.7% | 35% | 17.4% | 14.9% | inactive | inactive |  | 14.1% | 0.0033 µM (active) |  |  |  |  |  | 
C[C@@H]1CCO[C@H]2Cn3cc(C(=O)NCc4ccc(F)cc4F)c(=O)c(O)c3C(=O)N12 | 55% | 38.3% | 62.8% | 12.5% | inactive | inactive |  |  |  |  |  |  |  |  | 
O=C(c1ccc(C=Cc2n[nH]c3ccccc23)cc1)N1CCNCC1 | 22.1% | 22.9% | 6.97% | 18% | inactive | inactive |  |  |  |  |  |  |  |  | 
C=CCc1cccc(C=NNC(=O)CN2CCN(Cc3ccccc3)CC2)c1O | 38.6% | 19.3% | 97.7% | 11.1% | inactive | inactive |  | 23.3% |  | inactive | inactive | inactive |  |  | 
CC(C)C[C@@H](C(=O)N[C@H](C(=O)OC1CCCC1)c1ccccc1)[C@H](O)C(=O)NO | 15.1% | 29% | 7.8% | 8.67% | inactive | inactive |  | 21.7% | 26.4 µM (active) |  |  |  | 3.5% | 9.3% | 11%
Cn1c(=O)c(-c2c(Cl)cccc2Cl)cc2cnc(Nc3cccc(C(=O)O)c3)nc21 |  | 19.9% | 15.5% | 77.7% | inactive | inactive |  | 13.6% | 0.0662 µM (active) |  |  |  |  |  | 
Cc1cnc(-c2cc(N3CCN(C(=O)CCS(C)(=O)=O)CC3)ncc2Cl)c(C)c1 | 58.6% | 110% | 76.4% | 64.7% | inactive | inactive |  | 93.9% | inactive |  |  |  |  |  | 
CCC(=C(CC)c1ccc(O)cc1)c1ccc(O)cc1 | 57.2% | 84.8% | 90.8% | 25.3% | inactive | inactive |  | 96.4% | 23.5 µM (active) |  |  |  |  |  | 
CC(C)[C@H](O)C(=O)N[C@@H](C)C(=O)N[C@@H]1C(=O)N(C)CCc2ccccc21 |  | 26.2% | 17.8% | 95.1% | inactive | inactive |  | 14.9% | 16.6 µM (active) |  |  |  |  |  | 
O=C(Nc1ccc(OC(F)(F)F)cc1)c1sccc1NCc1ccnc2ccccc12 | 57% | 82.6% | 67.5% | 11.5% | 5.9 µM (active) | 6.62 µM (active) | 8.87% (inactive) | 85.7% |  |  |  |  | 71.5% | 75.1% | 58.1%
CCC(c1ccc(O)cc1)C(CC)c1ccc(O)cc1 (stereo not given) | 84.9% | 75% | 106% | 104% | inactive | inactive |  | 90% | 0.743 µM (active) |  |  |  |  |  | 
COc1cc2c(cc1Cc1cccc(Cl)c1F)c(=O)c(C(=O)O)cn2[C@H](CO)C(C)C | 7.9% | 16.6% | 3.89% | 11% | inactive |  |  | 19% | 26.4 µM (active) |  |  |  |  |  | 
CCCCCCOC(=O)N=C(N)c1ccc(NCc2nc3cc(C(=O)N(CCC(=O)OCC)c4ccccn4)ccc3n2C)cc1 | 9.57% | 16% | 7.43% | 17.1% | inactive | inactive |  | 28.2% |  |  |  |  |  |  | 
